Article PMC4552634, “A New Set of Chemical Starting Points with Plasmodium falciparum Transmission-Blocking Potential for Antimalarial Drug Discovery” (PLoS ONE, 2015)
Where two headings read alike, the source gives them in different places. The whole screen tested about 13,000 compounds, of which about 3,200 (25%) showed an effect of 50% or more. Some of the results follow.

System: P. falciparum stage V gametocytes
Set-up: BacTiter-Glo ATP luminescence viability of purified stage V gametocytes in 384-well plates, per cent inhibition versus DMSO
Details: 48 h, 5 µM, inhibitor

| SMILES | % Inhibition | % Inhibition (% Inhibition) |
| --- | --- | --- |
| CC1=C(C(=O)NC2CCC(CN3CCC(c4c[nH]c5ccccc45)CC3)CC2)Cc2ccccc21 (stereo not drawn) [TCMDC-139755] |  | 71.55% |
| Fc1cccc(CNc2ncc(-c3ccsc3)c(-c3nccs3)n2)c1 [TCMDC-125374] | 21.86% |  |
| COc1ccc(NC(=O)Nc2ccc(-c3ccccc3)cc2Cl)cc1N1CCN(C)CC1 [TCMDC-139137] | -40.38% |  |
| O=C(Nc1ccc(-c2nc3ccccc3[nH]2)cc1)C1CCN(Cc2ccccc2)CC1 [TCMDC-124891] | -65.72% |  |
| CC1=C(C(=O)NC2CCC(CN3CCC(c4c[nH]c5ccccc45)CC3)CC2)Cc2ccccc21 (stereo not drawn) [TCMDC-139765] |  | -59.52% |
| COc1ccccc1-c1csc(C(=O)NCC2CCN(Cc3ccc(C(C)C)cc3)C2)c1 (stereo not drawn) [TCMDC-134510] | -33.71% |  |
| O=C(C=C1c2ccccc2-c2ccccc21)NC1CCC(CN2CCC(c3c[nH]c4ccccc34)CC2)CC1 (stereo not drawn) [TCMDC-139906] |  | -40.53% |
| COc1ccc(-c2nc(NC(=O)CS(=O)(=O)c3ccc(F)cc3)sc2C)cc1 [TCMDC-123523] | 53.6% |  |
| CCCCCCCN1CC[C@@H](CCCc2ccnc3ccc(OCCN4CCNCC4)cc23)[C@@H](CC)C1 [TCMDC-139817] | 103.1% |  |
| COc1ccc(C(=O)N2CCC(CN3CCOC(c4ccccc4)(c4ccccc4)C3)CC2)cc1 [TCMDC-136347] | 57.99% |  |
| CC(=O)Oc1c(Br)c(C)nc(C)c1-c1ccc(Oc2ccc(OC(F)(F)F)cc2)cc1 [TCMDC-137383] | 72.41% |  |
| Cc1ccc2[nH]c(-c3ccccc3N)cc2c1 [TCMDC-131289] | -61.86% |  |
| CCC(O)(C#Cc1c(C)nc(N)nc1N)CC [TCMDC-137329] | 41.32% |  |
| Cc1ccc(C2CCN(CCCCNC(=O)c3ccc(NC(=O)c4ccc(Cl)cc4)cc3)CC2)c(OCC(F)(F)F)c1 [TCMDC-138572] | -14.71% |  |
| O=C(C=C1c2ccccc2-c2ccccc21)NC1CCC(CN2CCC(c3c[nH]c4ccccc34)CC2)CC1 (stereo not drawn) [TCMDC-139918] |  | -14.57% |
| N#Cc1ccc(-c2ccc(C(=O)NCCCCN3CCC(c4ccc5c(c4OCC(N)=O)CCCC5)CC3)cc2)cc1 [TCMDC-138803] | 73.12% |  |
| Cc1cc(=O)c2cc(-c3ccc(OC(F)(F)F)cc3)ccc2[nH]1 [TCMDC-137042] | 32.81% |  |
| CNCCNCc1ccc(-c2cccc(-c3nc4ccc(C(F)(F)F)cc4[nH]3)c2)cc1 [TCMDC-132826] | 78.68% |  |
| O=C(/C=C/c1ccc(Cl)c(Cl)c1)N1CCC(CCN2CCC(c3nc4ccc(O)cc4[nH]3)CC2)CC1 [TCMDC-140127] | -21.57% |  |
| Cc1cc2[nH]c(-c3ccc(C(=O)NCCCN4CCN(c5cccc(Cl)c5)CC4)cc3)nc2cc1Cl [TCMDC-140027] | -17.26% |  |
| CC(=O)N(Cc1ccccc1-c1cccc(CNCc2ccc3c(c2)OCO3)c1)C1CCN(Cc2ccccc2)CC1 [TCMDC-140526] | 86.49% |  |
